High-throughput results deposited in PubChem by several laboratories.
Rows were chosen to be rich in hits. Some 0.51% of all compounds tested hit in one or more screens of this group.
AddAB inh: less growth of phage-infected E. coli with AddAB; E. coli expressing H. pylori AddAB, absorbance growth; inhibition, % at 11.9 µM; actives 0.29% (n = 330,000); in the data active = inhibition above about 12%;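 note: 0% = vehicle wells of infected cells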
phage Ecoli inh: E. coli growth loss with phage present. growth absorbance. inhibition, % at 11.9 µM. actives 0.26% (n = 360,000). AID 651602; in the data active = inhibition above about 11%
Tat transport: inhibitors of E. coli Tat protein transport; E. coli MC4100 TorA-mCherry Tat export, fluorescence; inhibition, % at 10 µM; actives 0.036% (n = 340,000); AID 488895;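 active = mean replicate inhibition at least 50% and at least half of replicates individually reaching 50%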;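 note: exported cargo escapes ClpAP degradation while cytoplasmic cargo is degraded and loses fluorescence; 0% = median of neutral control wells and 100% = median of NaSCN control wells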
E coli growth-1: reduces bacterial viability in AddAB counter-screen. E. coli V3065 growth, OD600 absorbance, 18 h. inhibition, % at 11.9 µM. actives 0.27% (n = 330,000). AID 449728;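 active = inhibition above the campaign's mean inhibition across all tested compounds plus 3 SD, cut at about 9.9% in these data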;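 note: uninfected addAB+ strain grown without phage in ampicillin broth; 0% = DMSO wells and 100% = ciprofloxacin 0.95 µg/ml wells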
E coli growth-2: E. coli growth inhibition; Escherichia coli growth, OD600, 23 h; stronger effect = lower value; OD600 absorbance (no concentration beside the values); actives 0.21% (n = 330,000);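 active = OD600 absorbance below the run mean of sample wells minus 3.6 SD, in any replicate, cut at about 0.56 in these data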
AddAB confirm: confirmation screen: growth loss of phage-infected E. coli expressing H. pylori AddAB | actives 64% (n = 880) | E. coli V3065 expressing H. pylori AddAB, T4 phage, OD; T4 phage with gene 2 nonsense mutations | AID 488942 | inhibition, % at 11.9 µM | shares compounds with AddAB inh;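 active = mean inhibition above a set limit taken from the earlier primary screen, cut at about 13% in these data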;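 note: higher means less bacterial growth since AddAB block lets phage replicate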
RecBCD counter: AddAB counter-screen: growth loss of RecBCD+ E. coli infected with mutant T4 phage | shares compounds with AddAB inh | E. coli V66 + mutant T4 phage, OD growth | inhibition, % at 11.9 µM | actives 73% (n = 880);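 active = mean inhibition above the mean of solvent-only control wells plus 3 SD, cut at about 4% in these data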;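 note: optical density read after an 18 h incubation at 37 °C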
bact viab count: counter-screen: bacterial growth inhibition; shares compounds with AddAB inh; bacterial viability, absorbance (AddAB counterscreen); inhibition, % at 11.9 µM; actives 35% (n = 880); AID 488956; in the data active = inhibition above about 25%
* = called active by the depositor; i = inactive; nt = no result shown; ! = a repeat was not active.

SMILES	AddAB inh	phage Ecoli inh	Tat transport	E coli growth-1	E coli growth-2	others
Cc1ccc(C(=O)NNC(=S)NC(=O)c2ccco2)cc1	12.7*	4.9	-10.9	8.6	0.467*	AddAB confirm=7.0;RecBCD counter=10.4*;bact viab count=2.9
C=CCCC(Cc1ccc(F)cc1)C(=O)OCC(Cc1c[nH]c2ccccc12)NC(=O)C(CC=C)CC(=O)NCCO (stereo not given)	nt	nt	nt	nt	0.652
COc1ccc(C=CC(=O)c2ccc([N+](=O)[O-])o2)cc1	nt	nt	nt	nt	0.601
CN=c1c([N+](=O)[O-])nn(-c2ccc3c(c2)OCCO3)n1O	21.2*	6.3	0.9	19.4*	0.538	AddAB confirm=30.9*;RecBCD counter=9.9*;bact viab count=30.7*
CCN(CC)CCCNC(=O)c1cn(CC)c2cc(N3CCN(C(=O)c4ccco4)CC3)c(F)cc2c1=O	97.4*	1.1	19.9	97.9*	0.0645*	AddAB confirm=100.2*;RecBCD counter=88.0*;bact viab count=101.2*
O=C(NCCCNCCCNC(=O)c1ccc(/C=N/O)nc1)c1ccc(/C=N/O)nc1	19.5*	10.2	4.7	11.7*	nt	AddAB confirm=4.4;RecBCD counter=3.8;bact viab count=4.2
CCCOc1ccc(C(=O)NNC(=S)NC(=O)c2ccco2)cc1	3.8	3.5	-3.4	1.5	0.551
Cc1noc(C)c1COC(=O)c1cccc(S(=O)(=O)N2CCOCC2)c1	3.2	1.6	53.3*	2.0	0.702
COc1ccccc1C(=O)N/C(=C\c1ccccc1)C(=O)NC(C)C(=O)O (stereo not given)	96.8*	1.1	-0.7	71.5*	nt	AddAB confirm=0.7;RecBCD counter=-1.3;bact viab count=-3.5
O=[N+]([O-])c1ccc(C=NNC(=S)Nc2ccccc2F)o1	nt	nt	nt	nt	0.67
C=CCN1C(=O)[C@@H]2Cc3c([nH]c4ccccc34)C(c3cc(OC)c(OC)c(OC)c3)N2C1=S (stereo not given in full)	-0.9	6.0	-5.9	-2.2	0.69
CC(O)COc1ccc(C(=NO)c2ccccc2)cc1 (stereo not given)	nt	nt	nt	nt	0.642
O=C(Nc1ccccc1)C1=CC(c2ccc(Br)cc2)CC(OCc2ccc(CO)cc2)O1 (stereo not given)	nt	nt	nt	nt	0.732
CC(=O)N1N=C(c2cccc([N+](=O)[O-])c2)OC1c1ccc(Br)cc1 (stereo not given)	-0.8	1.5	15.9	1.2	0.654
CCOc1ccc(CN(C)Cc2cc(=O)oc3cc(C)c(Cl)cc23)cc1	20.2*	2.0	3.2	15.1*	0.685	AddAB confirm=-0.9;RecBCD counter=-0.7;bact viab count=-3.5
COc1ccc(NC(=O)NNC(=O)c2cc(C3CC3)nc3ccccc23)c(OC)c1	1.6	0.7	-4.5	-2.7	0.68
CSC(=S)N/N=C/c1ccc(N(C)C)cc1	15.5*	2.9	5.0	7.1	nt	AddAB confirm=53.4*;RecBCD counter=7.4*;bact viab count=30.3*
Cc1cccc(C2C3C(=O)N(Cc4ccccc4)C(=O)C3[C@]3(CC(C)C)C(=O)N(c4cccc(F)c4)C(=O)N23)c1 (stereo not given in full)	nt	nt	nt	nt	0.709
CCn1cc(C(=O)O)c(=O)c2cc(F)c(N/N=C/c3ccccc3)cc21	2.0	1.0	0.4	-0.7	nt
CCCCCNC(=O)c1cn(CC)c2cc(N3CCN(C)CC3)c(F)cc2c1=O	92.3*	6.7	3.9	90.0*	0.047*	AddAB confirm=100.5*;RecBCD counter=12.2*;bact viab count=95.9*
O=C(Cn1cc(C(=O)c2ccco2)c2ccccc21)Nc1ccccc1	16.9*	9.6	-6.8	16.0*	0.654	AddAB confirm=10.0;RecBCD counter=11.3*;bact viab count=12.2
CCCC(CN1CCCC1CN1C(N)=NCC1Cc1ccccc1)N1CC(C(C)CC)N(CCc2ccc(Cl)c(Cl)c2)C1=N (stereo not given)	nt	nt	nt	nt	0.338*
CCN1C(=O)C(C)SC1=NS(=O)(=O)c1ccc(Cl)s1 (stereo not given)	nt	nt	nt	nt	0.685
O=C(Nc1cccc(Cl)c1)Nc1ccc2c(c1)OCO2	5.3	7.0	4.6	5.7	0.53*
CN(C)S(=O)(=O)c1ccc(NC(=O)c2ccc(Br)o2)cc1	6.7	nt	-1.2	9.8*	0.639
SMILES	AddAB inh	phage Ecoli inh	Tat transport	E coli growth-1	E coli growth-2	others
CCN1/C(=C/C=C/c2oc3ccc(-c4ccccc4)cc3[n+]2CC)Oc2ccc(-c3ccccc3)cc21	12.5*	9.3	-14.8	12.5*	0.742	AddAB confirm=8.2;RecBCD counter=5.6*;bact viab count=6.0
COc1ccc(/C=N/NC(=S)SC)cc1OC	18.2*	8.4	-1.1	13.4*	nt	AddAB confirm=44.3*;RecBCD counter=11.6*;bact viab count=30.1*
O=C1C2C(C=Cc3ccccc3)N3C(=O)CN(CC4CC4)C(=O)[C@@]3(Cc3ccccc3)C2C(=O)N1c1ccccc1 (stereo not given in full)	nt	nt	nt	nt	0.72
CCN(CC)c1ccc(C(=O)NNC(=O)CCl)cc1	-1.3	0.4	5.7	2.0	nt
CC1C=C(C(=O)NCc2nc3ccccc3[nH]2)OC(OCCCCO)C1 (stereo not given)	nt	nt	nt	nt	0.676
Cc1cccc(NC(=O)NC(C)C(c2cccs2)N2CCOCC2)c1 (stereo not given)	99.5*	4.5	-9.9	99.2*	0.73	AddAB confirm=-0.8;RecBCD counter=2.3;bact viab count=2.5
O=C(N/N=C/c1ccc([N+](=O)[O-])o1)C(O)c1ccccc1 (stereo not given)	86.4*	10.8	-20.2	15.3*	nt	AddAB confirm=96.4*;RecBCD counter=10.6*;bact viab count=29.2*
CCOc1ccc(NC(=O)CCC(=O)N2CCSc3ccccc32)cc1	18.8*	4.4	-1.3	-1.1	0.745	AddAB confirm=-2.8;RecBCD counter=-0.3;bact viab count=-3.3
COc1ccc(NC(=O)Nc2ccc(F)cc2F)c(C)c1	0.8	2.1	-6.3	0.1	0.697
O=C(COC(=O)C1CCN(S(=O)(=O)c2ccc3c(c2)OCCO3)CC1)NC1CCS(=O)(=O)C1 (stereo not given)	26.0*	0.2	-3.1	9.8*	0.678	AddAB confirm=-5.7;RecBCD counter=-2.3;bact viab count=-5.2
Oc1ccc(/C=N/NC(=S)Nc2cccnc2)c(O)c1	15.9*	4.7	2.7	10.5*	nt	AddAB confirm=8.0;RecBCD counter=11.1*;bact viab count=15.8
O=C1NCCO1	100.2*	3.6	-0.5	101.4*	nt	AddAB confirm=0.4;RecBCD counter=-0.5;bact viab count=-3.0
Cc1cc(=O)n(-c2ccc(O)cc2)[nH]1	98.2*	10.8	-3.4	93.1*	0.541	AddAB confirm=78.4*;RecBCD counter=7.7*;bact viab count=45.7*
CC(=NNC(=S)Nc1ccc(C)cc1)c1ccccn1	nt	12.7*	7.8	nt	nt
O=C(Nc1nnc(C(F)(F)F)s1)c1ccc(Br)s1	13.5*	3.7	-3.5	9.4	0.616	AddAB confirm=3.5;RecBCD counter=6.7*;bact viab count=1.0
CCOC(=O)C1C2COc3ccc(Cl)cc3C2N2C(=O)CN(Cc3ccccc3)C(=O)[C@@]12C (stereo not given in full)	nt	nt	nt	nt	0.69
COc1ccc(NC(=O)N(C)CC2Oc3ccc(NC(=O)NC(C)C)cc3CC(=O)N(C(C)CO)CC2C)cc1 (stereo not given)	nt	nt	nt	nt	0.707
CC[C@@]12C(=O)N(c3cccc(F)c3)C(=O)N1C(c1ccc(OC)cc1)C1C(=O)N(C(C)(C)C)C(=O)C12 (stereo not given in full)	nt	nt	nt	nt	0.69
COCCn1c(SCC(=O)NCc2ccc3c(c2)OCO3)nnc1C(C)C	2.1	0.8	-5.7	-1.8	0.664
C[C@@H](CN1CCC[C@H]1CN1C(N)=NC[C@@H]1Cc1ccccc1)N1C[C@@H](Cc2ccccc2)N(CCc2ccc(Cl)c(Cl)c2)C1=N	7.3	nt	65.8*	6.0	nt
CC(C)c1ccc2c(c1)CC[C@H]1[C@](C)(CN)CCC[C@]21C	nt	4.0	2.7	nt	nt
Cc1nc2ccc(Cc3ccc4nc(C)[nH]c4c3)cc2[nH]1	15.9*	8.1	2.2	8.6	0.683	AddAB confirm=7.6;RecBCD counter=5.8*;bact viab count=4.7
CC(C)C(CO)N(Cc1cccc(F)c1)c1nc(Nc2cccc(Cl)c2)c2ncn(C(C)C)c2n1 (stereo not given)	nt	nt	nt	nt	0.648
CCC[C@@H](CN1CCC[C@H]1CN1C(N)=NC[C@@H]1Cc1ccccc1)N1C[C@@H]([C@H](C)CC)N(CCc2ccc(Cl)c(Cl)c2)C1=N	7.3	nt	0.1	2.6	nt
CC[C@]12C(=O)N(C)CC(C3C(=O)N(C)C(=O)C31)N2C(=O)c1ccc(F)cc1 (stereo not given in full)	nt	nt	nt	nt	0.711
